{"source": "PubChem BioAssay AID602438", "about": "(Sanford-Burnham Center for Chemical Genomics, 2012)", "note": "Hit rate of the full screen: of about 360,000 compounds, about 3,100 (0.86%) were called active.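 Rule for the calls: active = inhibition or corrected inhibition above about 18%, plus a signal ratio from 0.5 to 1.5 (limit read from the data, passing the limit was not always enough); inactive = the rest.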 The sample as a whole holds a higher share of actives than the screen did."}
{"target": "Neuropilin-1 (Homo sapiens) (UniProt O14786)", "sequence (O14786 whole entry, looked up)": "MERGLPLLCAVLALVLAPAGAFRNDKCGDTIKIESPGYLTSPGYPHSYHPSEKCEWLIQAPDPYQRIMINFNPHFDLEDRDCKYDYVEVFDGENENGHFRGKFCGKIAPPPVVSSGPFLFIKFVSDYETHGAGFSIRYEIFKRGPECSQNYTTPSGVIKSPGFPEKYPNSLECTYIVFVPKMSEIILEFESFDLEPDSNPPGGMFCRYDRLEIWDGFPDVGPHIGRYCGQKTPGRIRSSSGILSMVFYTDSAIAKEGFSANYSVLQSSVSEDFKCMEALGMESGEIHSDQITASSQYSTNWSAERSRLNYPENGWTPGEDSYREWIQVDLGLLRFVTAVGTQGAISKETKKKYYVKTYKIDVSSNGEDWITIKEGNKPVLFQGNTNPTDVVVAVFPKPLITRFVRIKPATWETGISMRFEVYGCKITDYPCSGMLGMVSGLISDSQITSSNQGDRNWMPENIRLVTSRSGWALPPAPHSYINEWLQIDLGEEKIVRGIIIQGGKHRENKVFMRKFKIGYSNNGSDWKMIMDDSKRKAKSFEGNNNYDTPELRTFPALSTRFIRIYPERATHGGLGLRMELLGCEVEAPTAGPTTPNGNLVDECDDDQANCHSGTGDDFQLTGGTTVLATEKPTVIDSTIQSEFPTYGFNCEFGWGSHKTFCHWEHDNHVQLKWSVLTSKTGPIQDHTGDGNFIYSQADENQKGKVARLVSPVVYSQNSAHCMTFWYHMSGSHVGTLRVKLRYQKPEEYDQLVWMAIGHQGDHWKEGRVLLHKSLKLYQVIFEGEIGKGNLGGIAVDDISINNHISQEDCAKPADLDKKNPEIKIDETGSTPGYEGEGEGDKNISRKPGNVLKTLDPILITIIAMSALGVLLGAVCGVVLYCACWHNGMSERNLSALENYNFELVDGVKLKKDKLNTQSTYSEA", "experiment": "modulators of CendR peptide binding to NRP-1, primary screen, biochemical, fluorescence polarization, uHTS (AID 602438)", "details": "FAM-RPARPAR peptide binding to NRP-1, fluorescence polarization; at 25 µM; active compounds read high"}
{"molecule": "CN(Cc1ccccc1)C(=O)C1CCCN(c2ncnc3c2nc2n3CCCCC2)C1", "note": "(stereo unspecified)", "inhibition": "10% (inactive)"}
{"molecule": "CCc1c(N=O)c(-c2ccccc2)n(O)[n+]1[O-]", "inhibition": "5.4% (inactive)"}
{"molecule": "CCOC(=O)C1(Cc2ccccc2C)CCCN(C(=O)CN2C(=O)CSC2=O)C1", "note": "(stereo unspecified)", "inhibition": "5.9% (inactive)"}
{"molecule": "COc1ccc(-c2c(C#N)cnc(C)c2C)c(O)c1OC", "inhibition": "37.9% (active)"}
{"molecule": "Cc1ccc(S(=O)(=O)N(CC(=O)NCCSC2CCCCC2)c2ccccc2F)cc1", "inhibition": "-1.5% (inactive)"}
{"molecule": "CCOc1ccc(N(CC(=O)NCCOc2ccccc2OC)S(=O)(=O)c2ccccc2)cc1", "inhibition": "-4.4% (inactive)"}
{"molecule": "CC(C)(CNC(=O)c1cc(=O)[nH]c2ccccc12)N1CCOCC1", "inhibition": "9.2% (inactive)"}
{"molecule": "Cc1ccc2c(c1)C1C[N+](C)(CC(=O)c3ccccc3)CCC1N2C(=O)c1ccccc1Cl", "note": "(stereo unspecified)", "inhibition": "5.2% (inactive)"}
{"molecule": "COc1ccc(NC(=O)c2oc3ccc(S(=O)(=O)N4CCOCC4)cc3c2C)cc1", "inhibition": "13.1% (inactive)"}
{"molecule": "O=C(CCl)NNc1cccc(Cl)n1", "inhibition": "5.6% (inactive)"}
{"molecule": "CCC(=O)c1ccc(OC(=O)/C=C/c2cc(OC)c(OC)c(OC)c2)cc1", "inhibition": "2.2% (inactive)"}
{"molecule": "CCCCCn1nnnc1-c1nc2cc3ccccc3cc2[nH]c1=O", "inhibition": "0% (inactive)"}
{"molecule": "CCN(CC)S(=O)(=O)c1ccc2[nH]cc(C(=O)NCCc3ccccc3)c(=O)c2c1", "inhibition": "8.6% (inactive)"}
{"molecule": "COc1ccccc1CCNS(=O)(=O)c1cc2c3c(c1)C(C)C(=O)N3CCC2", "note": "(stereo unspecified)", "inhibition": "-11.3% (inactive)"}
{"molecule": "Cc1ccc(C(=O)Nc2ccccc2-c2ccccc2)cc1S(=O)(=O)Nc1ccccc1", "inhibition": "29.8% (active)"}
{"molecule": "Cc1ccc(C(=O)COC(=O)c2cccc(N3C(=O)c4c(C)nc5ccccc5c4C3=O)c2)cc1C", "inhibition": "-9.4% (inactive)"}
{"molecule": "Cc1cc(C(=O)NNC(=O)CCC2CCCCC2)c(C)o1", "inhibition": "3.2% (inactive)"}
{"molecule": "O=C(N/N=C/c1ccc(Br)o1)c1cncc(Br)c1", "inhibition": "2.7% (inactive)"}
{"molecule": "CC1(C(=O)NS(=O)(=O)c2ccccc2Cl)CCN1C(=O)c1cccc(F)c1", "note": "(stereo unspecified)", "inhibition": "6.5% (inactive)"}
{"molecule": "O=C(Oc1ccc([N+](=O)[O-])cc1)c1ccc2ccccc2n1", "inhibition": "6.3% (inactive)"}
{"molecule": "COc1cccc(NC(=O)C2(C)CCN2C(=O)CCC2CCCC2)c1", "note": "(stereo unspecified)", "inhibition": "-6.9% (inactive)"}
{"molecule": "COc1ccc(C(=O)COC(=O)c2ccc([N+](=O)[O-])s2)cc1OC", "inhibition": "24.3% (active)"}
{"molecule": "Cc1nn(CCCC(=O)NCc2ccccc2Cl)c(=O)c2nccn12", "inhibition": "3.3% (inactive)"}
{"molecule": "O=C(c1cccc(F)c1)N1CCN(c2ccc([N+](=O)[O-])c3cccnc23)CC1", "inhibition": "-12.9% (inactive)"}
{"molecule": "Cc1scc(C(=O)NNC(=S)NCc2ccccc2)c1C", "inhibition": "6.1% (inactive)"}
{"molecule": "COc1ccc(O)c(/C=N/N=C/c2cccc([N+](=O)[O-])c2)c1", "inhibition": "6.7% (inactive)"}
{"molecule": "CCn1c(C)nc2cc(C(=O)NNS(=O)(=O)c3ccc(C)cc3C)ccc21", "inhibition": "-7% (inactive)"}
{"molecule": "CC(C)Oc1ccc(CC(=O)NNC(=S)Nc2ccc(Br)cc2)cc1", "inhibition": "1.7% (inactive)"}
{"molecule": "COc1ccc(Cl)cc1NC(=O)CN(C)C(=O)CCCc1c[nH]c2ccccc12", "inhibition": "7.5% (inactive)"}
{"molecule": "CC(NCCO)C(=O)C12CC3CC(CC(C3)C1)C2", "note": "(stereo unspecified)", "inhibition": "6.1% (inactive)"}
{"molecule": "COc1ccc(-c2nonc2NC(=O)c2oc3ccc(F)cc3c2C)cc1OC", "inhibition": "30.3% (active)"}
{"molecule": "CCOc1cnc(C(=O)NNC(=O)c2ccccc2Br)o1", "inhibition": "6.1% (inactive)"}
{"molecule": "COc1cc2c(cc1OC)C(Nc1ccc(S(N)(=O)=O)cc1)=NC(C)(C)C2", "inhibition": "26.3% (active)"}
{"molecule": "O=S(=O)(c1ccccc1)c1nc(-c2ccccc2)oc1NCCCN1CCOCC1", "inhibition": "28.7% (active)"}
{"molecule": "C[C@H]1CN([C@@H](C)CO)C(=O)Cc2cc(NC(=O)Cc3ccccc3)ccc2O[C@H]1CN(C)S(=O)(=O)c1cccs1", "inhibition": "0.6% (inactive)"}
{"molecule": "CN1c2ccc(C=O)c3c(C=O)ccc(c23)N(C)C1(C)C", "inhibition": "56.9% (active)"}
{"molecule": "C[C@H](CO)N1C[C@H](C)[C@@H](CN(C)C(=O)c2cnccn2)Oc2ncc(Br)cc2C1=O", "inhibition": "2.9% (inactive)"}
{"molecule": "O=C(NCCCCO)C(F)(F)C(F)(F)C(F)(F)C(=O)NCCCCO", "inhibition": "11.3% (inactive)"}
{"molecule": "O=[N+]([O-])c1ccc(NC(=S)N2CCN(c3ccccn3)CC2)cc1", "inhibition": "5% (inactive)"}
{"molecule": "O=C(CCNC(=O)C1CCN(S(=O)(=O)c2ccccc2)CC1)NC1CC1", "inhibition": "-0.4% (inactive)"}
{"molecule": "O=C(NC12CC3CC(CC(C3)C1)C2)N1CCCC(CO)C1", "note": "(stereo unspecified)", "inhibition": "-1.5% (inactive)"}
{"molecule": "CN(CC(=O)NCCc1ccc(S(N)(=O)=O)cc1)CC(=O)Nc1ccc(F)c(F)c1F", "inhibition": "7.4% (inactive)"}
{"molecule": "O=C(N[C@H]1CC[C@H](CC(=O)N2CCCCC2)O[C@@H]1CO)c1cccc(F)c1", "inhibition": "-5% (inactive)"}
{"molecule": "CC1(C)C2CC[C@]3(C)C(CC=C4[C@@H]5C[C@@](C)(CO)CC[C@]5(C(=O)O)CC[C@]43C)[C@@]2(C)CC[C@@H]1O", "note": "(stereo partly specified)", "inhibition": "-11.3% (inactive)"}
{"molecule": "CCOC(=O)CSc1nccc(N(C)C)c1C#N", "inhibition": "25.2% (active)"}
{"molecule": "COc1ccc(C(=O)NC2CC(C)(C)NC(C)(C)C2)cc1OC", "inhibition": "-3.8% (inactive)"}
{"molecule": "CCc1ccc(Nc2n[n+](-c3ccccc3)c(-c3cccc(Cl)c3Cl)s2)cc1", "inhibition": "7.2% (inactive)"}
{"molecule": "CC1CC1C(=O)OCC(=O)Nc1cccc(F)c1", "note": "(stereo unspecified)", "inhibition": "5.8% (inactive)"}
{"molecule": "COCCCNC(=O)c1ccc2c(c1)ncn2-c1ccccc1OC", "inhibition": "-5.2% (inactive)"}
{"molecule": "COC(=O)CCCC1=CC2=CC(=O)C(C)(OC(=O)c3cccs3)C(=O)C2=CN1CC1CC1", "note": "(stereo unspecified)", "inhibition": "36.2% (active)"}
{"molecule": "CCOC(=O)C1=CC[C@@H](c2ccncc2)N(S(=O)(=O)c2ccc(C)cc2)C1", "inhibition": "13.9% (inactive)"}
{"molecule": "COC(=O)c1c(C)[nH]c(C(=O)/C=C/c2ccc(Cl)cc2)c1C", "inhibition": "41% (active)"}
{"molecule": "CCCC(=O)NC(Nc1ccccc1OC)C(Cl)(Cl)Cl", "note": "(stereo unspecified)", "inhibition": "-6.4% (inactive)"}
{"molecule": "CC1O[C@H](OC2C(COC3OC(CO)C(O)[C@H](O)C3O)OC(OC3CC[C@]4(C)C(CC[C@@]5(C)[C@@H]4C=C[C@]46OC[C@@]7(CCC(C)(C)C[C@H]74)C(O)C[C@@]56C)C3(C)C)C(O)C2O)C(O)C(O)C1O", "note": "(stereo partly specified)", "inhibition": "23.7% (active)"}
{"molecule": "CC(=O)C(C)n1cnc2scc(-c3ccc(C)cc3)c2c1=O", "note": "(stereo unspecified)", "inhibition": "7.4% (inactive)"}
{"molecule": "CC1COc2ccccc2N1S(=O)(=O)c1ccccc1", "note": "(stereo unspecified)", "inhibition": "8.8% (inactive)"}
